Compound activity as filed in PubChem BioAssay.
A selection: hits, their analogues and other compounds. The true share with any hit is near 3.5%.
Pf apPOL inh: Pf-apPOL DNA polymerase inhibition | Recombinant Pf-apPOL, molecular beacon fluorescence, 1.5 h | inhibition, % at 10 µM | actives 0.25% (n = 210,000)
mHTT CaM bind: mHTT-calmodulin interaction abrogation. inhibition, % at 15 µM. P42858. actives 3.6% (n = 190,000). AlphaScreen His-mHTT/GST-CaM binding, luminescence
Numbers stand for hits; . = inactive; / = no result given. Rule as the data show it: active = inhibition above about 50%; inactive = the rest.

SMILES	Pf apPOL inh	mHTT CaM bind
COc1ccc(C=CC(=O)c2cc(C)ccc2O)c(OC)c1	.	67
CCOC(=O)CCC(=O)N1CCC(Cn2cnc3ccccc32)CC1	.	.
CC1(C)c2ccccc2N2CCC(=O)NC21C=Cc1cccs1 (stereo not drawn)	.	/
O=C(O)CC(C(=O)O)n1nc(-c2ccccc2)cc1-c1ccccc1 (stereo not drawn)	96.3	.
O=C(NC1CCCN(c2cc(-c3ccncc3)[nH]n2)C1)c1cccc(F)c1 (stereo not drawn)	.	.
Cc1cc(C)nc(NC(=O)c2ccccc2F)c1	.	.
Cc1ccc2c(=O)c(O)c(-c3cc(Br)cc4c3OCOC4)oc2c1	.	.
CC(NC(=O)c1cn2ccccc2n1)c1cccnc1 (stereo not drawn)	.	.
CCC(=O)Nc1nc(-c2ccc(F)cc2)cs1	.	.
COc1ccc(OC)c(NC(=O)c2cc(C)n(CCN(C)C)c2C)c1	.	.
Cc1noc(C2CN(C(=O)Nc3ccccc3Cl)CC23CCOCC3)n1 (stereo not drawn)	.	.
O=C(Nc1ccc(Nc2ccccc2)cc1)C1CC1c1ccccc1 (stereo not drawn)	.	88
Cc1c([N+](=O)[O-])cc(C(=O)Nc2ccc3nn(-c4cccc(Cl)c4)nc3c2)cc1[N+](=O)[O-]	.	.
OC[C@@H]1[C@@H](c2ccc(F)cc2)C(c2ccc(F)cc2)=NN1c1ccccc1	.	89
COc1ccc2c(c1)CCN(S(=O)(=O)C1CC1)C2	.	.
Cc1cc(NS(=O)(=O)c2ccc(NC(=O)C3C(C=C(Cl)Cl)C3(C)C)cc2)nc(C)n1 (stereo not drawn)	.	62.0
Cc1cc(C2CCCN2Cc2cc(Br)ccc2O)no1 (stereo not drawn)	.	62
O=c1c(NCCN2CCCC2)nc2ccncc2n1Cc1ccccc1	.	.
O=C(c1cnn2ccc(C3CCN(C(=O)C4CCCCC4)CC3)cc12)N1CCCCC1	.	.
O=C(CN1N=NC2C(=O)N(c3ccccc3)C(=O)C21)Nc1ccccc1[N+](=O)[O-] (stereo not drawn)	.	.
COc1ccc(NC(=O)CCN2CCN(c3ccccc3)CC2)c(OC)c1	.	.
NC(=O)c1cc2cc(Br)ccc2oc1=Nc1ccc(C(F)(F)F)cc1	.	.
COCCN=C1Nc2ccccc2NC12CCCN(C(=O)Nc1cc(F)cc(F)c1)C2 (stereo not drawn)	.	100.1
COc1ccc(CNc2ccc(F)c(Cl)c2)cc1	.	.
CN(C)CCCN1C(=O)C(O)=C(C(=O)c2cccs2)C1c1cccc(Br)c1 (stereo not drawn)	.	.
SMILES	Pf apPOL inh	mHTT CaM bind
O=c1/c(=C/c2ccccc2)sc2nc(-c3cccs3)nn12	.	.
COc1cccc(/C=c2\sc3nc(-c4cccc(Cl)c4)nn3c2=O)c1OC	.	.
CCn1ncc(Br)c1C(=O)Nc1cccc(C(=O)O)c1	.	.
O=C(CC(=O)c1ccccc1Cl)c1ccccc1O	.	50
CC1(C)CC(=O)C2=C(C1)N=C1c3ccccc3C(=O)C1C2c1ccc(Cl)cc1 (stereo not drawn)	.	68
COCCCNC(=O)C1CCN(Cc2cc3ccccc3n2Cc2ccccc2C)CC1	.	64
COc1ccc(N2CCN(C(=O)C3CCCN(c4cc(=O)n(C)c(=O)n4C)C3)CC2)cc1 (stereo not drawn)	.	.
Cc1ccccc1CNC(=O)C1CCn2c(nc3ccccc32)C1 (stereo not drawn)	.	.
CN(C)/C=C1\C(=O)N(c2ccc([N+](=O)[O-])cc2)N=C1c1ccccc1	59.0	.
CN(C)c1ccc(C(CNC(=O)c2cccc([N+](=O)[O-])c2)N2CCOCC2)cc1 (stereo not drawn)	.	.
Cc1ccc(N2CCC(NC(=O)c3ccc4c(c3)OCO4)C2=O)cc1 (stereo not drawn)	.	.
Cc1ccc(S(=O)(=O)N=C2C=C(NS(=O)(=O)c3ccccc3)C(=O)c3ccccc32)cc1	.	66
CC(C)(C)C(=O)C=C1C(=O)Nc2ccc(Br)cc21	.	/
O=c1oc(=O)n(Cc2ccc(Cl)c(Cl)c2)c2ccccc12	.	99
Cc1ccc2c(c1)NC1(CCN(C(=O)c3ccc(Cl)cc3)CC1)c1cccn1-2	.	53
CCN(CC)CCNC(=O)CN1C(=O)/C(=C/c2cccc(Cl)c2)Sc2ccccc21	.	.
CCCn1ccc2sc(C)c(C(=O)NC(C)C)c2c1=O	.	.
Cc1ccc(C2CC(c3ccccc3)n3ncnc3N2)cc1 (stereo not drawn)	.	.
O=[N+]([O-])c1ccc(O)c(C2N(Cc3ccccc3)CCN2Cc2ccccc2)c1	.	.
COc1ccc(-c2cc(C(F)(F)F)n3nc(C(=O)NC(C)C)c(Cl)c3n2)cc1OC	.	.
CCN1C(=O)/C(=C2\C=Cc3ccccc3N2CC)SC1=Nc1ccc(N2CCOCC2)cc1	.	.
CCN1c2cc(C)ccc2-n2cccc2C12CCN(C(=O)c1ccc3c(c1)OCO3)CC2	.	66
COCCCNC(=O)C1CCN(C(=O)c2cccnc2-c2ccccc2C)CC1	.	.
COCCN=C1Nc2ccccc2NC12CCCN(C(=O)Nc1ccc(C)cc1C)C2 (stereo not drawn)	.	99.8
Cc1ccc(C)c(CN2C(=O)C3(OCCCO3)c3ccccc32)c1	.	.
SMILES	Pf apPOL inh	mHTT CaM bind
N#CC1=C(N)Oc2n[nH]c(-c3ccccn3)c2C1c1cccc(F)c1 (stereo not drawn)	.	.
Cn1c(=O)c(NCCc2c[nH]c3ccccc23)nc2ccncc21	.	100
COc1ccc2c(=O)c(Oc3ccccc3)coc2c1	.	.
Clc1ccc(C2CC(c3ccc(Br)cc3)Nc3ncnn32)cc1 (stereo not drawn)	.	59
CC1=C(C#N)C(=O)N(CCCO)C(=O)/C1=C\c1ccc(-c2cc(C)c(C)cc2[N+](=O)[O-])o1	.	79.0
Cc1ccc(C)c(Cc2c(C)nc3c(C(=O)NC4CCCC4)cnn3c2C)c1	.	.
CC1(C)[C@@H]2CCC1(CS(=O)(=O)N(C1CCCCC1)C1CCCCC1)C(O)C2 (stereo partly drawn)	/	.
COc1cc(OC)c(/C=N/NC(N)=S)cc1Br	/	.
Cc1ccc(N2COc3cc4c(cc3C2)OCO4)cc1Cl	.	.
Cc1ccc2c(c1)c1c3n2CCN(C=O)C3CCC1 (stereo not drawn)	.	.
CC(C)(C)n1cnc2cc(NCc3ccc(Br)cc3)ccc21	.	61.0
COc1ccc(C(CC(=O)N2CCCC2)c2c(O)cc(OC)cc2OC)cc1 (stereo not drawn)	.	.
CCn1c(C(=O)N2CCN(Cc3ccccc3)CC2)cc2sccc21	.	57.2
O=C(NC(c1ccccc1)c1ccccc1)c1ccccn1	.	.
Cc1ccc(OCC(=O)Nc2cccnc2)c(C)c1	.	.
O=S(=O)(c1ccc2nncn2c1)N(Cc1cc(F)cc(F)c1)c1ccccc1	.	.
CNc1nccc(N2CCC(CC(=O)NCc3cccc(C(F)(F)F)c3)CC2)n1	.	54
Oc1ccc(I)cc1C=Nc1cc(Cl)ccc1O	.	.
COc1cccc(CN2CCc3nc(Nc4ccc5c(c4)OCO5)ncc3C2)c1	.	83.7
CS(=O)(=O)Nc1ccc(Cl)c2cccnc12	.	86
O=C1c2ccccc2-c2c1cccc2C(=O)N1CCN(c2ccc(Cl)cc2)CC1	.	100
